In the library only some 2% were active in any assay of this set; here they are far more common.
LEDGF integ inh – blockers of LEDGF/p75-dependent integrase strand transfer – biochemical, TR-FRET, high throughput, primary screen | TR-FRET IN-LEDGF/p75 DNA integration, Eu/Cy5 | inhibition, % at 3.7 µM | 370,000 compounds, 0.64% hits;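 active = inhibition above the screen-wide mean plus 3 SD, cut at about 13% in these data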;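 also: signal is the Cy5 over europium emission ratio at 671 and 618 nm; 0% = plate median of compound wells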
MBD2 DNA inh – inhibitors of MBD2 binding to methylated DNA, primary screen, biochemical, TR-FRET, DNA-binding domain, human | Methyl-CpG-binding domain protein 2 (Homo sapiens), Q9UBB5 | MBD2 binding to methylated oligonucleotide | 370,000 compounds, 0.31% hits | AID 686964, 2013 | inhibition, % at 4.4 µM; in the data active = inhibition above about 13%
TCR-CD3 inh – inhibitors of human TCR-CD3 interaction, primary screen, biochemical, fluorescence, TAMRA-labeled TCR probe; inhibition, % at 9.4 µM; 360,000 compounds, 0.37% hits; T-cell receptor (TCR); AID 651800, 2012;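 also: recombinant mutant TCR 2C K166C tagged with TAMRA read by polarization; 0% = receptor in buffer alone and 100% = receptor with positive control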
UHRF1 MBD2 ctr – UHRF1 methylated DNA binding inhibitors, primary screen, counter-screen for MBD2 inhibitor project, biochemical, TR-FRET, human UHRF1, single concentration | E3 ubiquitin-protein ligase UHRF1 (Homo sapiens), Q96T88 | UHRF1 binding to methylated oligo | inhibition, % at 4.4 µM | 370,000 compounds, 0.75% hits | AID 687016, 2013; in the data active = inhibition above about 21%;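 also: UHRF1 SRA domain binding a hemimethylated CpG hairpin DNA probe; 0% = median of test compound wells and 100% = reference inhibitor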
Rin1-Abl PPI inh – inhibitors of Rin1-Abl protein binding, primary screen, biochemical, TR-FRET; Tyrosine-protein kinase ABL1 (Homo sapiens) + Ras and Rab interactor 1 (Homo sapiens), …; inhibition, % at 7.35 µM; 360,000 compounds, 0.4% hits; in the data active = inhibition above about 5%, passing the limit was not always enough
BSA probe FL – compounds interfering with TAMRA-BSA probe, counter-screen for TCR-CD3 interaction inhibitor project, biochemical, fluorescence, TAMRA-labeled BSA. shares compounds with TCR-CD3 inh. TAMRA-labeled BSA probe fluorescence counterscreen. inhibition, % at 9.4 µM. 1,200 compounds, 10% hits; in the data active = inhibition above about 23%;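 also: 0% = buffer low control and 100% = reference high control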
TCR-CD3 inh conf – TCR-CD3 interaction inhibitors, retest, confirmation, biochemical, fluorescence, TAMRA-labeled TCR probe; AID 652036, 2013; shares compounds with TCR-CD3 inh; 1,200 compounds, 48% hits; inhibition, % at 9.4 µM; TAMRA-labeled TCR probe fluorescence binding assay
Starred values were filed as active, the others as inactive; / = no result shown. Rule as the data show it, unless noted: active = inhibition above about 19%; inactive = the rest.

SMILES	LEDGF integ inh	MBD2 DNA inh	TCR-CD3 inh	UHRF1 MBD2 ctr	Rin1-Abl PPI inh	BSA probe FL	TCR-CD3 inh conf
COc1cccc(CNC(=O)[C@H]2CCCN2C(=O)[C@H]2CCCN2C(=O)c2ccccc2)c1	4	-4	-1	0	/	/	/
NC(=O)c1nsc(C(=O)N(CC(=O)NCc2ccccc2)c2ccc(F)cc2)c1N	0	0	36*	2	1	3	5
C#CCNC(=O)C[C@H]1C[C@@]2(C(=O)OC)C(=C[C@H](C(C)C)O[C@@H]2C2CC2)N(CCCCCCCC)C1=O	-2	0	/	0	/	/	/
COc1cc(OC)c(/C=N/NC(=O)Cn2nc([N+](=O)[O-])cc2C)c(OC)c1	0	7	2	5	1	/	/
COc1ccccc1N(C)S(=O)(=O)c1ccc(C(=O)OCC(=O)c2c[nH]c3ccccc23)cc1	-3	-7	20*	0	0	1	0
N#CCC(=O)Nc1ccc(C(=O)OCC(=O)Nc2cc(-c3ccccc3)nn2-c2ccccc2)cc1	0	-4	52*	0	5	14	21*
CCOc1cccc2cc(C(=O)NCc3ccc(OC)cc3)c(=N)oc12	-4	2	-4	2	1	/	/
CCC(=O)Nc1ccc(N2CCOCC2)c(S(=O)(=O)Nc2ccc(OC)cc2)c1	-2	-1	7	1	-3	/	/
Cc1cccc(/N=C/c2c(O)ccc3oc4c(c23)CCCC4)n1	/	/	/	/	-2	/	/
C=CCOc1ccccc1CN(C(=O)CCl)c1ccc2c(c1)OCO2	3	1	-2	4	0	/	/
CC(=O)c1ccc(NC(=O)NC2CCCCCCC2)cc1	-1	-7	1	-1	4	/	/
Cc1ccc(-n2c(SCC(N)=O)nnc2-c2cccnc2)c(C)c1	2	3	9	-2	2	/	/
Cc1ccccc1NC(=S)N/N=C/c1ccc(O)cc1O	-3	2	20*	-5	2	-16	7
CCCNC(=O)c1cc2c(c(-c3cccc(-c4ccccc4F)c3)n1)[C@H](CCO)N(C(=O)CC1CC1)C2	-4	3	-4	18	/	/	/
COC(=O)C1=C(C)N(C)C(=NCc2ccc(OC)cc2)NC1c1cccc(C(F)(F)F)c1 (stereo not drawn)	0	-2	6	-1	/	/	/
O=C1CCCC2=C1[C@@]1(O[C@H]3C=CC=CN23)C(=O)N(c2ccccc2)c2ccccc21	7	1	-2	0	/	/	/
COc1cc(/C=C\C(=O)NCc2ccc3c(c2)cc(C)n3C)cc(OC)c1OC	0	-4	31*	-7	-6	-1	-1
CCOc1ccccc1NC(=O)C(OC(=O)c1ccc(NC(=O)CC#N)cc1)c1ccccc1 (stereo not drawn)	-2	0	20*	1	-1	-3	4
O=C(Nc1cccc2nsnc12)c1cc2c(cc1Cl)Sc1nccn1S2(=O)=O	0	-2	2	-4	-2	/	/
COc1ccc(-c2nn(-c3ccccc3)cc2/C=C/C(=O)N(C)CC(=O)Nc2cccc(F)c2)cc1OC	2	4	26*	-2	1	13	26*
O=C(CCNC(=O)c1ccc(Br)cc1)NNC(=O)c1ccccc1O	-7	2	23*	-2	-1	-8	20*
Cc1cc(O)ccc1N=Cc1c(C(F)(F)F)[nH][nH]c1=O	1	-7	84*	-10	2	30*	14
C[C@H](O)[C@@H]1C(=O)N2CCc3c([nH]c4cccc(-c5ccccc5)c34)[C@@H]2C[C@@H]1N(C)C(=O)OCc1ccccc1	2	2	21*	-1	/	3	6
Cc1ncc(CO)c(/C=N/NC(=O)c2cc3c(s2)CCCC3)c1O	-1	-3	38*	2	0	-13	27*
O=C(O)/C=C\C(=O)Nc1ccc(N2CCN(c3cccc(Cl)c3)CC2)cc1	-2	0	21*	-3	6	0	4
SMILES	LEDGF integ inh	MBD2 DNA inh	TCR-CD3 inh	UHRF1 MBD2 ctr	Rin1-Abl PPI inh	BSA probe FL	TCR-CD3 inh conf
CCN(CC)S(=O)(=O)c1ccc(NC(=O)Nc2cccc(C(F)(F)F)c2)cc1	2	8	81*	1	4	24*	54*
O=C(NCc1ccccc1)[C@@H]1CCCN1C(=O)[C@H]1CCCN1C(=O)c1ccccc1F	2	1	-2	0	/	/	/
Cc1cccc(-c2cccc3c4c([nH]c23)[C@@H]2C[C@H](N(C)C(=O)C3CCCCC3)[C@H]([C@H](C)O)CN2CC4)c1	1	-2	/	-2	/	/	/
CCn1nnnc1SCC(=O)Nc1ccc2c(c1)OCO2	1	-3	-1	2	1	/	/
O=C(NNC(=S)Nc1ccccc1)NNC(=S)Nc1ccccc1	0	1	30*	-2	2	-2	17
COc1cccc(C(=O)O)c1OS(=O)(=O)c1ccc(C)cc1	-1	-5	-2	-1	-1	/	/
CCn1c(C)nc2cc(C(=O)NNC(=S)NC(=O)c3ccc(OC)cc3)ccc21	-2	4	36*	-3	-1	-1	32*
CC(C)NC(=O)NNC(=O)c1nn(-c2ccc(F)cc2)ccc1=O	-3	2	20*	-3	0	0	15
COc1ccc(/C(C)=N/NC(=S)NCCc2ccccc2)c(O)c1	-4	-3	22*	1	-1	-6	7
CCCc1c(-c2cccc(Br)c2)ncn1CCc1ccccc1OC	4	6	-1	-2	/	/	/
COc1ccc(CNC(=O)N2CCN(c3ccc(F)cc3)CC2)cc1	-4	3	25*	6	1	1	2
Cc1ncc(CO)c2c1Oc1nc(-c3ccccc3)nc(SCC(=O)Nc3cccc(O)c3)c1C2	8	0	21*	-2	8	3	7
CC(C)NCC(O)c1ccc(NS(C)(=O)=O)cc1 (stereo not drawn)	2	2	2	-2	1	/	/
O=C(O)/C=C\C(=O)Nc1ccc(N2CCN(c3ccc(F)cc3)CC2)cc1	10	-2	28*	-4	3	5	3
